The results in this text go back to publication PMC12350791.

Targets include USP39 (UniProt Q53GS9); SF1 (UniProt Q15637); SF3A1 (UniProt Q15459); SF3B3 (UniProt Q15393); SF3B2 (UniProt Q13435); SMC4 (UniProt Q9NTJ3); SNRPD1 (UniProt P62314); SNRPD3 (UniProt P62318); SNU13 (UniProt P55769); SPC25 (UniProt Q9HBM1); SPG11 (UniProt Q96JI7); STAT5B (UniProt P51692); STK24 (UniProt Q9Y6E0); SYMPK (UniProt Q92797); THOC1 (UniProt Q96FV9); THOC3 (UniProt Q96J01); THOC7 (UniProt Q6I9Y2); THRAP3 (UniProt Q9Y2W1); TMED2 (UniProt Q15363); TMED4 (UniProt Q7Z7H5); TMED7 (UniProt Q9Y3B3); TMED9 (UniProt Q9BVK6); TSNAX (UniProt Q99598); TXLNG (UniProt Q9NUQ3); UBE2I (UniProt P63279); UQCRC2 (UniProt P22695); UXT (UniProt Q9UBK9); VIRMA (UniProt Q69YN4); VPS35 (UniProt Q96QK1); YWHAB (UniProt P31946); YWHAG (UniProt P61981); YWHAH (UniProt Q04917); YWHAZ (UniProt P63104); ZC3H4 (UniProt Q9UPT8).

Assay in all cases: cross-linking mass spectrometry
Settings in all cases: DSBSO, in cells or nuclear extract, not told apart

TMED10, P49755, sequence (P49755 whole entry): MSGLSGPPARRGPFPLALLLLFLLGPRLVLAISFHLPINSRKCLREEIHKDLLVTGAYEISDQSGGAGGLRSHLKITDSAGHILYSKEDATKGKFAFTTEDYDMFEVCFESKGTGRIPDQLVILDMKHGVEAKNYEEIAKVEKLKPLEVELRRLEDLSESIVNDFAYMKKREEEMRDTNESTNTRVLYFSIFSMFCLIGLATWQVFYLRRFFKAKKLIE
VIRMA, sequence (Q69YN4 whole entry): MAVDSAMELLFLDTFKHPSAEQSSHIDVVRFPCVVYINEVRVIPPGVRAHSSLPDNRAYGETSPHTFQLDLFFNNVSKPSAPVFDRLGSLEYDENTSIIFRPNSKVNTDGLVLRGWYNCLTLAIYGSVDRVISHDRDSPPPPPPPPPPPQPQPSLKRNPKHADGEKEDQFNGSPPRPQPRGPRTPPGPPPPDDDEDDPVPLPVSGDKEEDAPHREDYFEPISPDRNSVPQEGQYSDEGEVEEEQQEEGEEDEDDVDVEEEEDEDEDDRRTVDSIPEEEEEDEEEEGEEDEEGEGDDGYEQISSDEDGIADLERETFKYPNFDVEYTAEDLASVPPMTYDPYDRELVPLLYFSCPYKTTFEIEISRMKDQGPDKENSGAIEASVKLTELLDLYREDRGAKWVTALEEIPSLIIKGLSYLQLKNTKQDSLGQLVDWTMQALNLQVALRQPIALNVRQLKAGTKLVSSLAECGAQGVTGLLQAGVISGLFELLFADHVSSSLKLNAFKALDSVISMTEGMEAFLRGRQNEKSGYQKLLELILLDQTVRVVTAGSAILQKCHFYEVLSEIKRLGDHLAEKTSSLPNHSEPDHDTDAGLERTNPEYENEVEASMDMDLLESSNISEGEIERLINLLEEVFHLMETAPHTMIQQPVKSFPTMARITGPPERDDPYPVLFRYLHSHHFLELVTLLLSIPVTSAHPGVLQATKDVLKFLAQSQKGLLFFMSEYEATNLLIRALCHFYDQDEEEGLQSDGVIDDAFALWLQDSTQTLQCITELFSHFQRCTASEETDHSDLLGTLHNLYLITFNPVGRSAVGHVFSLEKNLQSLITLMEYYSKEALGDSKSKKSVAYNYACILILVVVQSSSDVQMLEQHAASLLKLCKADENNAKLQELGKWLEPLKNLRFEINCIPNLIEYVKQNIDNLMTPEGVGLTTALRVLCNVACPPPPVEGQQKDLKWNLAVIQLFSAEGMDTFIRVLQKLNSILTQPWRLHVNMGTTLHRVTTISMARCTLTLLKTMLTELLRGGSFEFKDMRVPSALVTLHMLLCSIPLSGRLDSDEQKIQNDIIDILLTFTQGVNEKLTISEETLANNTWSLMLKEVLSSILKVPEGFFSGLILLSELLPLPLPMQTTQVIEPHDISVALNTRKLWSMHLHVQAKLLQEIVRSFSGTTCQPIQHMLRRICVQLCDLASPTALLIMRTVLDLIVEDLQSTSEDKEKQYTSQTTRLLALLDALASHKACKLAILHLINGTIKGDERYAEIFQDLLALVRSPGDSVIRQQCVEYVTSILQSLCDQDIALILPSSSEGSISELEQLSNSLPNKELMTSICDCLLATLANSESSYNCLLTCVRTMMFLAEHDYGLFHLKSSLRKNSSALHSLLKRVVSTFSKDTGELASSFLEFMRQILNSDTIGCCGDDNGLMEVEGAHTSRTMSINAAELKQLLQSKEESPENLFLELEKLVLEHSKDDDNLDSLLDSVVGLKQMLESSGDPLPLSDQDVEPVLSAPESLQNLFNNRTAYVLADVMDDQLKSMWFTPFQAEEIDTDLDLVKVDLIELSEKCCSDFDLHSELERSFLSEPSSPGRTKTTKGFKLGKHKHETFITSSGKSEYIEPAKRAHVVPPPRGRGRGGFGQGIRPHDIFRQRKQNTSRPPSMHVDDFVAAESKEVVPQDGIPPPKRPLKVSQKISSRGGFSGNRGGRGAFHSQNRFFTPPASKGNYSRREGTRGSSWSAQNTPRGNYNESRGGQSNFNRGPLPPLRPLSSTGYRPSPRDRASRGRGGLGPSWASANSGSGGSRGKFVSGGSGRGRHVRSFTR
TMED4, sequence (Q7Z7H5 whole entry): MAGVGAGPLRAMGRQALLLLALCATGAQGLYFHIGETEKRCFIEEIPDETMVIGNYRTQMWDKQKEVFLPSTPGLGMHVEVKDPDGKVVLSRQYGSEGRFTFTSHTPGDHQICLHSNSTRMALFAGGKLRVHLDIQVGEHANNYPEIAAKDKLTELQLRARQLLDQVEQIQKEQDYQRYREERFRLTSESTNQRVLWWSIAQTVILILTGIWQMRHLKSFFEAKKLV
SF3A3, Q12874, sequence (Q12874 whole entry): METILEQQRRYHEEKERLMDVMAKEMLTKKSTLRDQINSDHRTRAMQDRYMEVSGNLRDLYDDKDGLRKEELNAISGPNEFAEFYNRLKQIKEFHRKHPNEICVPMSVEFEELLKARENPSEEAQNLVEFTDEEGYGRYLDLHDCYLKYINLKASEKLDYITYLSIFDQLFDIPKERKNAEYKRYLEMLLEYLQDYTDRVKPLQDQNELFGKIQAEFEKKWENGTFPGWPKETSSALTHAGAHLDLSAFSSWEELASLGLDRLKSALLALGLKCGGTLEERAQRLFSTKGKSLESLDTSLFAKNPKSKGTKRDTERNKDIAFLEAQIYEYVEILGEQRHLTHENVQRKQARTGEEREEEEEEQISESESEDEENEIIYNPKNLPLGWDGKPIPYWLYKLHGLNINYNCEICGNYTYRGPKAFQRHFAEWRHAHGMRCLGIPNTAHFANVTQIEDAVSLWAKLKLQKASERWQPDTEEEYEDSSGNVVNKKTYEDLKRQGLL
SF3B2, Q13435, sequence (Q13435 whole entry): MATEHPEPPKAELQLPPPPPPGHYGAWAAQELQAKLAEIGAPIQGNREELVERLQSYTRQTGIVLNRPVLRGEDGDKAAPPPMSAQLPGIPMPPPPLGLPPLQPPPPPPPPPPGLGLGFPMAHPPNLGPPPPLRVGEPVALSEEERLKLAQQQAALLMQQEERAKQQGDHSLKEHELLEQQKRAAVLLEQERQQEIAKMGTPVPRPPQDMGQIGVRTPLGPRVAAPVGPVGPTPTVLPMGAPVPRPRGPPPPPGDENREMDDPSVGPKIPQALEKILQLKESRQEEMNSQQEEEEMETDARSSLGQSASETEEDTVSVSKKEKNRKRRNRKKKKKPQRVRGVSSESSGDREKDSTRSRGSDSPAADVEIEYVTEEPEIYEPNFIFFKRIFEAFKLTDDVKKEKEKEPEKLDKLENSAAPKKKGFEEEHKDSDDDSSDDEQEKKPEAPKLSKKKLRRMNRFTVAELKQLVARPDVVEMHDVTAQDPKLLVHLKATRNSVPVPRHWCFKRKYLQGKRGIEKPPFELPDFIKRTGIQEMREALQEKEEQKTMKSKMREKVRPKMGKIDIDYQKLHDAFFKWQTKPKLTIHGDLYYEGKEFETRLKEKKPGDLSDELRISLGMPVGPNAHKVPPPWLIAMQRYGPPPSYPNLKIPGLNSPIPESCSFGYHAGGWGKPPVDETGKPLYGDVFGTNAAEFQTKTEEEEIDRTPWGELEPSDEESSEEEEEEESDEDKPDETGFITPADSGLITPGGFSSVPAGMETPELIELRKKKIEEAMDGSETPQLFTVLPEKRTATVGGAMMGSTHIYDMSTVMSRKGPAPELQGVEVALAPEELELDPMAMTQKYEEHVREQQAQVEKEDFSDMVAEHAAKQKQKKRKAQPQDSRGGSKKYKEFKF
SF3B2, sequence (Q13435 whole entry): as above
THOC5, Q13769, sequence (Q13769 whole entry): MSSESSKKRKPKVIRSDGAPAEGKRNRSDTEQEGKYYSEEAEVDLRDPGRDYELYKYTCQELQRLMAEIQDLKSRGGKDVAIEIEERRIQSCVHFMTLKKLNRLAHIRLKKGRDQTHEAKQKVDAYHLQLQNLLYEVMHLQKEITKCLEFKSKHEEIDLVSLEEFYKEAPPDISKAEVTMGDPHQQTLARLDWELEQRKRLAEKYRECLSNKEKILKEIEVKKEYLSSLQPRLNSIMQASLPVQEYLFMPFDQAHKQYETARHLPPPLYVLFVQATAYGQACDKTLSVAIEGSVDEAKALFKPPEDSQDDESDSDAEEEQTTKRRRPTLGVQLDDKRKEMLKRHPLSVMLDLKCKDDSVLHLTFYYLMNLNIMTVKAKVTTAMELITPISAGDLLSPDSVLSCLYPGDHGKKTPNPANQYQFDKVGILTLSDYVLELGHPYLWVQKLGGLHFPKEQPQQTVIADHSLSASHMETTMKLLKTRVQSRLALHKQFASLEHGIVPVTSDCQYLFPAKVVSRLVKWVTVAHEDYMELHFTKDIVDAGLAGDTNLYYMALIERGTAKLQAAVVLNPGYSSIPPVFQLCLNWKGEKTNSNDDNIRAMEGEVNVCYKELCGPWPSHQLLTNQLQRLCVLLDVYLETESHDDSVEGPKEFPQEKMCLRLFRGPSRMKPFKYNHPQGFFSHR
YWHAZ, sequence (P63104 whole entry): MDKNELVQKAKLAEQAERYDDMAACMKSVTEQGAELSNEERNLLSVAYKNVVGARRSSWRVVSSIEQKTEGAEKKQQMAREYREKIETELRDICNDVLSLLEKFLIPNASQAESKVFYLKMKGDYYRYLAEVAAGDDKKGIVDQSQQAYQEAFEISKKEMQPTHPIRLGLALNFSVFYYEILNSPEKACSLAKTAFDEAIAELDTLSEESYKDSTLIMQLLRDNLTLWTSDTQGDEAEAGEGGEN
TMED2, Q15363, sequence (Q15363 whole entry): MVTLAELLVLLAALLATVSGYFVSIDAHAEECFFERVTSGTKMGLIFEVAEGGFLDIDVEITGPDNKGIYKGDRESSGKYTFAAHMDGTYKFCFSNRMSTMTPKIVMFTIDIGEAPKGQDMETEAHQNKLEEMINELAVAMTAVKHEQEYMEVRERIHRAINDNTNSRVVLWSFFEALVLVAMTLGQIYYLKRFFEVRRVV
UBE2I, sequence (P63279 whole entry): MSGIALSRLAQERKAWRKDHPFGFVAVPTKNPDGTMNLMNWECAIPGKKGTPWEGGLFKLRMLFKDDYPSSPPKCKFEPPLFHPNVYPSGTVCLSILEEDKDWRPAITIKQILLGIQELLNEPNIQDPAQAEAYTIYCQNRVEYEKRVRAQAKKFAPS

On to EFTUD2, Q15029, for which, in the assay with USP39, the cross-linked residues result is recorded as “K646 - K308”.
Consider IREB2, P48200, for which the cross-linked residues entry in the assay with SF1 is given as “K530 - K169”.
SF3A2, Q15428: the cross-linked residues entry in the assay with SF3A1 is given as “K190 - K264”.
On to SF3B2, Q13435, for which the cross-linked residues result with SF3A1 is reported as “K275 - K55”; with SF3B3, “K486 - K965”.
As to SF3A3, Q12874, the figures for the cross-linked residues result with SF3B2 and with SF3B3 were “K69 - K280” and “K496 - K974”, respectively.
As to SF3B1, O75533, in the assay with SF3B2, the cross-linked residues result is recorded as “K1292 - K486”.
With NCAPH, Q15003, the cross-linked residues entry with SMC4 is “K725 - K99”.
Take SNRPB, P14678: in the assay with SNRPD1, the cross-linked residues result is on record as “K54 - K44”.
Turning to SNRPC, P09234, in the assay with SNRPD3, the cross-linked residues result is “K52 - K78”.
In the case of PRPF6, O94906, the cross-linked residues result in the assay with SNU13 is recorded as “K775 - K113”.
As for TBC1D9B, Q66K14, the cross-linked residues result in the assay with SPC25 is “K1066 - K90”.
In the case of RPS16, P62249, in the assay with SPG11, the cross-linked residues result was “K60 - K942”.
With STAT5A, P42229, in the assay with STAT5B, the cross-linked residues entry is given as “K86 - K86”.
As to PDCD10, Q9BUL8, in the assay with STK24, the cross-linked residues result is recorded as “K70 - K347”.
With CSTF2, P33240, the cross-linked residues result with SYMPK is reported as “K189 - K490”.
Regarding THOC7, Q6I9Y2, the cross-linked residues entry with THOC1 is “K32 - S2”.
Regarding THOC5, Q13769, the cross-linked residues result with THOC3 is recorded as “K223 - K171”; with THOC7, “K223 - K159”.
Consider NDUFAF2, Q8N183, for which the cross-linked residues entry in the assay with THRAP3 is on record as “K57 - K668”.
Take TMED10, P49755: the cross-linked residues result in the assay with TMED2 was “K145 - K129”; in the assay with TMED4 it was “K145 - K152”; in the assay with TMED7, “K169 - K91”.
As for TMED2, Q15363, the cross-linked residues entry in the assay with TMED4 is “K129 - K152”; with TMED9, “K129 - K160”.
For TSN, Q15631, the cross-linked residues result with TSNAX is “K219 - K269”.
Turning to TXLNA, P40222, the cross-linked residues entry with TXLNG is on record as “K216 - K191”.
As to RANBP2, P49792, the cross-linked residues entry in the assay with UBE2I was “K2687 - K49”.
Regarding COX5B, P10606, the cross-linked residues result with UQCRC2 was “K57 - K23”.
Consider PDRG1, Q9NUG6, for which, in the assay with UXT, the cross-linked residues result is “K36 - K48”.
Turning to WTAP, Q15007, in the assay with VIRMA, the cross-linked residues entry is reported as “K268 - K399”.
Still for that read-out and setting: then ZC3H13, Q5T200, with “K1535 - K576”.
Consider VPS26A, O75436, for which the cross-linked residues result with VPS35 is recorded as “K30 - K44”.
For the substance YWHAQ, P27348, the cross-linked residues entry with YWHAB is recorded as “K85 - K11”.
Take YWHAB, P31946: the cross-linked residues result with YWHAG is listed as “K87 - K10”.
For the substance YWHAZ, P63104, the cross-linked residues entry with YWHAH is given as “K9 - K91”.
With YWHAE, P62258, the cross-linked residues result with YWHAZ is recorded as “K12 - K68”.
Turning to YWHAG, P61981, the cross-linked residues result in the assay with YWHAZ is reported as “K77 - K9”.
In the case of WDR82, Q6UXN9, the cross-linked residues result in the assay with ZC3H4 was “K181 - K935”.
